High-throughput results (PubChem)
This is one part of a sample in which hits are shown more often than they occur.
Glioma ERSR ind: qHTS for Inducers of the Endoplasmic Reticulum Stress Response (ERSR) in Human Glioma: qHTS; actives 0.02% (n = 420,000); Potency, µM, usual class: activators; U87-MG GRP78 promoter luciferase reporter, 16 h; also: series mostly up to about 76 µM; nearly all actives have a fitted effect of over 35% in size
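ERSR induction read as luciferase luminescence (Bright-Glo, 10 min at room temperature) in stably transfected human U87-MG glioma cells exposed to compounds for 16 h, using GRP78 as sensor.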
VDR inhibitor: Inhibitors of the vitamin D receptor (VDR): qHTS | Vitamin D3 receptor (Homo sapiens), P11473 | VDR-SRC2-3 peptide fluorescence polarization, 2 h | Potency, µM, hits mostly inhibitors | actives 0.93% (n = 400,000)
Target sequence (P11473 whole entry, looked up): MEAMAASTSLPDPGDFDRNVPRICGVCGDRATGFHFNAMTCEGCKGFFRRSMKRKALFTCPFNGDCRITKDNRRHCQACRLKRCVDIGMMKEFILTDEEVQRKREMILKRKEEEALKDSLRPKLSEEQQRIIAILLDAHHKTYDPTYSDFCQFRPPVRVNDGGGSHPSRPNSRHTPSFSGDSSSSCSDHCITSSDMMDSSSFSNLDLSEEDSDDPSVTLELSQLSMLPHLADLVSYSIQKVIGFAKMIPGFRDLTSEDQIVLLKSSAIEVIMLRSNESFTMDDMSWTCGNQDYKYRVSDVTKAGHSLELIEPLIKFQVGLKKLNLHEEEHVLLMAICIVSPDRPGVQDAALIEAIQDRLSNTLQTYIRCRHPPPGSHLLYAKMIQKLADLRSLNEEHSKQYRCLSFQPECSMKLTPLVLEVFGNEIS
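Fluorescence polarization assay of small-molecule disruption of VDR binding to coregulator peptide SRC2-3. Compounds and controls pin-transferred, then read after 2 h incubation at ambient room temperature.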
12-LOX inh: Primary qHTS assay for inhibitors of human arachidonate 12S-lipoxygenase (ALOX12): Round 2; Polyunsaturated fatty acid lipoxygenase ALOX12 (Homo sapiens), P18054; purified 12hLO, xylenol orange hydroperoxide absorbance; Potency, µM (series often up to 108 µM), hits mostly inhibitors; actives 1.1% (n = 580,000); AID 1671190, 2021
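Purified human 12hLO (150 nM final) in 25 mM Hepes, 0.01% Triton X-100, pH 7.0 was preincubated 15 min at room temperature with compound. Then 40 uM arachidonic acid was added, 30 min. Hydroperoxide was read by Fe-XO absorbance ratio 573/405 nm.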
G9a inh: qHTS Assay for Inhibitors of Histone Lysine Methyltransferase G9a. AID 504332, 2011. actives 8.8% (n = 350,000). G9a H3K9 monomethylation, AlphaScreen, 2 h. Potency, µM (doses to about 102 µM), hits mostly inhibitors; also: nearly all actives have a fitted effect of over 75% in size
Target sequence (Q96KQ7 913-1193 limits assumed): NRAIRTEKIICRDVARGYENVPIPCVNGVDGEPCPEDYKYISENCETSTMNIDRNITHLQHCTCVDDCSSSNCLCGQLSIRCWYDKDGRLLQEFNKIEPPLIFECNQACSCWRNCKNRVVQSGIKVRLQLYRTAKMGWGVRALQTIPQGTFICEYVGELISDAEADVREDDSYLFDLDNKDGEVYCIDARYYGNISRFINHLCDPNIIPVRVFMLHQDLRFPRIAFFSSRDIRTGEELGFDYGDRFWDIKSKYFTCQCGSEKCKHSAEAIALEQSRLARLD
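Enzyme 20 nM + cpd, 15 min RT; add b-H3K9 pep 500 nM / SAM 20 uM; 2 h RT; anti-H3K9me1 Ab 0.5 ug/mL + SA donor / anti-rabbit acceptor beads 20 ug/mL each, 10 min; AlphaScreen read.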
Sfp PPTase inh: qHTS Assay for Inhibitors of Bacillus subtilis Sfp phosphopantetheinyl transferase (PPTase); Biochemical Sfp PPTase activity, qHTS; Potency, µM, hits mostly inhibitors; actives 3.5% (n = 310,000);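 also: the enzyme is Sfp with the accession as filed and its product quenches rhodamine fluorescence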
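After 15 min at room temperature with compound, 15 nM Sfp received 5 uM rhodamine-CoA plus 12.5 uM BHQ-2-ybbR (50 mM Hepes pH 7.6, 10 mM MgCl2). Rate came from the fluorescence difference over 30 min, ex 525/em 598 nm.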
Large screens that a line does not name were inactive; ! = not active in a repeat. Calls follow the shape of the dose curve; as a rule, active = well fitted curve in the direction sought with a large enough effect; inconclusive = small, poorly fitted or top-dose-only effect, or another doubt; inactive = no such curve, though single readings can be large; an effect the other way counts as inactive or inconclusive.

COc1ccccc1CN(C)C(=O)Cc1nn(C)c(=O)c2ccccc12	none (no result: Glioma ERSR ind, VDR inhibitor, G9a inh, Sfp PPTase inh)
Cc1c(-n2c(SCC(=O)NC(C)C(C)C)nc3ccccc3c2=O)c(=O)n(-c2ccccc2)n1C (stereo unspecified)	none
Nc1cc2c(cc1C(=O)c1ccccc1F)OCCO2	G9a inh inconclusive
O=c1[nH]cc(I)cc1I	Sfp PPTase inh 22µM
N#Cc1nc(-c2ccc(Cl)cc2)oc1NCc1ccccc1Cl	none (no result: Glioma ERSR ind, VDR inhibitor, G9a inh, Sfp PPTase inh)
O=C(CC1CCCC1)NCc1cccnc1	none (no result: Glioma ERSR ind, VDR inhibitor, G9a inh, Sfp PPTase inh)
COc1ccc(OC)c(CNc2ccc(F)c(Cl)c2)c1	G9a inh 50µM
CC(C)n1c(SCCCc2ccccc2)nc2c1c(=O)[nH]c(=O)n2C	VDR inhibitor inconclusive, 12-LOX inh inconclusive, G9a inh 35.5µM, Sfp PPTase inh inconclusive
CN(C(=O)COC(=O)/C=C/c1cccc2cccnc12)c1ccccc1	none (no result: Glioma ERSR ind, VDR inhibitor, G9a inh, Sfp PPTase inh)
CC(=O)Nc1ccc(S(=O)(=O)Nc2nc3ccccc3s2)cc1	none
Cc1ccc([C@H]2C[C@@H](O)[C@@H](O)[C@@H]2NC2CCOCC2)cc1	none (no result: Glioma ERSR ind, VDR inhibitor, G9a inh, Sfp PPTase inh)
COc1ccc2c(=O)c3c(=O)n(Cc4ccco4)c(-c4ccc(C)cc4)nc3oc2c1	12-LOX inh inconclusive, G9a inh inconclusive, Sfp PPTase inh 25µM
CCOc1ccc(N2C(=O)CC(Sc3nnnn3-c3ccccc3)C2=O)cc1 (stereo unspecified)	G9a inh 10µM, Sfp PPTase inh 16µM
COC(=O)c1cc2oc3ccccc3c2n1Cc1cccc(C)c1	none (no result: Sfp PPTase inh)
COC1=CC(=O)C=C(OC)C1=O	VDR inhibitor 22µM, G9a inh inconclusive
CCC(=O)NCC1c2cc(OC)c(OC)cc2CCN1C(=O)NC(C)(C)C (stereo unspecified)	none (no result: Glioma ERSR ind, VDR inhibitor, G9a inh, Sfp PPTase inh)
CCCN1C(=O)c2ccc(C(=O)NCc3ccco3)cc2C1=O	12-LOX inh inconclusive, Sfp PPTase inh 45µM
O=C(Nc1nc(=O)c2ccccc2s1)c1ccccc1	VDR inhibitor inconclusive, 12-LOX inh inconclusive, G9a inh inconclusive, Sfp PPTase inh 50µM
CCOC(=O)C1CCCN(C(=O)COC(=O)c2ccc(C#N)cc2)C1 (stereo unspecified)	G9a inh inconclusive
CCCCSc1nc(CCC)cc(=O)[nH]1	G9a inh inconclusive
CCC1c2ccc(C)n2CCN1C(=O)Nc1ccccc1C(=O)OC (stereo unspecified)	G9a inh 50µM
N#C/C(=C\c1coc2ccccc2c1=O)C(N)=S	VDR inhibitor inconclusive, 12-LOX inh inconclusive, G9a inh 1.8µM
CC(C)(C)c1nc2cc(NC(=O)CNC(=O)c3ccco3)ccc2o1	none (no result: Glioma ERSR ind, VDR inhibitor, G9a inh, Sfp PPTase inh)
CCOC(=O)N1c2ccccc2Sc2ccccc21	none
CC(=O)Nc1nc(=O)c2ccccc2s1	VDR inhibitor inconclusive, 12-LOX inh inconclusive, G9a inh 22µM, Sfp PPTase inh inconclusive
Cc1cc(C(=O)Nc2nnc(C3CCCCC3)s2)no1	none
O=[N+]([O-])c1ccc(C2CC(c3ccccc3)=Nc3ccccc3S2)cc1 (stereo unspecified)	VDR inhibitor inconclusive, 12-LOX inh inconclusive, G9a inh 40µM, Sfp PPTase inh 10µM
CCCNC(=O)NNC(=O)c1cc(-c2ccc(Cl)cc2)nc2ccccc12	none (no result: Glioma ERSR ind, VDR inhibitor, G9a inh, Sfp PPTase inh)
CCOC(=O)C(=CNc1ccc(-c2ccco2)c(Cl)c1)C(=O)OCC	12-LOX inh inconclusive, Sfp PPTase inh 28µM (no result: G9a inh)
COC(=O)c1ccc2c(c1O)C(=O)c1ccccc1C2=O	G9a inh 13µM, Sfp PPTase inh inconclusive
COCCn1c(=O)c2c(nc(-n3nc(C)cc3C)n2CC(C)C)n(C)c1=O	none (no result: Glioma ERSR ind, VDR inhibitor, G9a inh, Sfp PPTase inh)
Cc1ccc(C(=O)Nc2nnc(NC(=S)Nc3ccccc3)s2)cc1	12-LOX inh 40µM, G9a inh inconclusive
CCc1nc2ccc(C(=O)NCc3ccco3)cc2nc1CC	Sfp PPTase inh 35µM
COc1ccc(C2CC(=O)N(CCCN(C)CCc3ccc(OC)c(OC)c3)C2)cc1 (stereo unspecified)	12-LOX inh inconclusive, G9a inh inconclusive, Sfp PPTase inh inconclusive
CN1CCCN(C2C3CC4CC(C3)CC2C4)CC1 (stereo unspecified)	Glioma ERSR ind inconclusive, 12-LOX inh inconclusive, G9a inh 10µM, Sfp PPTase inh 79µM
COc1cc(CNC(=O)c2nc3nc(-c4ccccc4)c(Cl)cc3n2C)cc(OC)c1	none (no result: Glioma ERSR ind, VDR inhibitor, G9a inh, Sfp PPTase inh)
Cc1ccc(Cl)cc1NC(=O)C(=O)c1c(C)[nH]c2ccccc12	none (no result: Glioma ERSR ind, VDR inhibitor, G9a inh, Sfp PPTase inh)
Cc1nc(SCC(=O)Nc2sccc2C(N)=O)c2c(C)c(C)sc2n1	12-LOX inh inconclusive (no result: VDR inhibitor, G9a inh, Sfp PPTase inh)
Fc1ccc(OCCCn2ccnc2)cc1	12-LOX inh inconclusive, G9a inh 40µM
O=C1CC(Sc2ccc(Cl)cc2)C(=O)N1Cc1ccncc1 (stereo unspecified)	none (no result: G9a inh)
COc1ccc(C(=O)CSc2nnc(CCc3ccccc3)n2-c2ccccc2)cc1	12-LOX inh inconclusive, G9a inh 40µM
COc1ccc(S(=O)(=O)N(C(C)=O)c2ccc(OC(C)=O)c3ccccc23)cc1[N+](=O)[O-]	G9a inh 79µM
COc1ccc(N(Cc2cc(CN3CCOCC3)cs2)S(=O)(=O)c2ccccc2C)cc1	none (no result: Glioma ERSR ind, VDR inhibitor, G9a inh, Sfp PPTase inh)
COc1cccc(NC(=O)CSc2nnc(C3CCCCC3)n2-n2cccc2)c1	none (no result: Glioma ERSR ind, VDR inhibitor, G9a inh, Sfp PPTase inh)
